This is an account of results in PubChem BioAssay (Tox21).

Where “and” joins values, the source holds several entries; their conditions need not be identical. Identical values can stand only once. Inconclusive results are not listed. A structure can be active in one record and inactive in another. Calls of active or inactive are those of the source. Unless noted, calls come from the whole dose curve; as a rule, active = well fitted curve in the direction sought with a large enough effect in the repeat runs; inconclusive = weak or mixed curves; inactive = no such curve, though single readings can be large; an effect the other way counts as inactive or inconclusive.

Test [1] has as its target Aryl hydrocarbon receptor (Homo sapiens) (UniProt P35869). In words: qHTS assay to identify small molecule that activate the aryl hydrocarbon receptor (AhR) signaling pathway (AID 743085). Note: potency is the fitted concentration of half-maximal effect; nearly all actives have a fitted effect of over 15% in size. Put shortly:
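Luminescence read-out: ONE-Glo reagent, 30 min at room temperature, in HG2L7.5c1 HepG2 reporter cells treated 24 h at 37C. Viability was measured beforehand by CellTiter-Fluor fluorescence after 30 min at 37C.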

Test [2] can be described thus: qHTS assay to identify small molecule that activate the aryl hydrocarbon receptor (AhR) signaling pathway - cell viability counter screen (AID 743086). Note: nearly all actives have a fitted effect of over 45% in size. Note: potency is the fitted concentration of half-maximal effect. Put shortly:
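Cytotoxicity counter screen: CellTiter-Fluor signal (30 min, 37 C) in 4000 HepG2 cells/well carrying the DRE-luciferase reporter, following 24 h compound exposure at 37 C.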

A short description of test [3]: qHTS assay to identify small molecule antagonists of the peroxisome proliferator-activated receptor gamma (PPARg) signaling pathway - cell viability counter screen (AID 743194). Note: nearly all actives have a fitted effect of over 55% in size. Note: potency is the fitted concentration of half-maximal effect. The procedure, abridged: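 Viability was measured as CellTiter-Glo luminescence in GeneBLAzer PPARg UAS-bla HEK293H cells. These cells had been exposed 17 h at 37 C to compounds together with rosiglitazone at 50 nM final, with the beta-lactamase readout taken in the same wells.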
(In general: Quantitative high-throughput screening tests each substance at several concentrations.)

A short description of test [4]: qHTS assay for small molecule activators of the heat shock response signaling pathway - cell viability counter screen (AID 743209). Note: nearly all actives have a fitted effect of over 50% in size. Note: potency is the fitted concentration of half-maximal effect. The procedure, abridged: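 To flag cytotoxic compounds, HSE-bla HeLa cells plated at 1500 cells/well were dosed for 5 h at 37 C, followed by the reporter FRET read and then CellTiter-Glo, with luminescence recorded 30 min after reagent addition.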

Test [5] is described as follows: qHTS assay to identify small molecule agonists of the peroxisome proliferator-activated receptor delta (PPARd) signaling pathway - cell viability counter screen (AID 743211). Note: nearly all actives have a fitted effect of over 55% in size. Note: potency is the fitted concentration of half-maximal effect. Put shortly: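 Read-out: CellTiter-Glo luminescence, 30 min RT, measured in the same wells as the beta-lactamase reporter. Cells: GeneBLAzer PPAR delta UAS-bla HEK293H, 3000 cells/well, compound exposure 17 h at 37C.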

Test [6] is described as follows: qHTS assay to identify small molecule antagonists of the peroxisome proliferator-activated receptor delta (PPARd) signaling pathway - cell viability counter screen (AID 743213). Note: nearly all actives have a fitted effect of over 50% in size. Note: potency is the fitted concentration of half-maximal effect. The procedure, abridged: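 PPARd-bla HEK293H cells (3000/well) got compound plus 300 nM L165041 agonist for 17 h at 37 C. Viability in the same wells came from CellTiter-Glo luminescence after 30 min at room temperature.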

Test [7] in a line: qHTS assay to identify small molecule agonists of the farnesoid-X-receptor (FXR) signaling pathway - cell viability counter screen (AID 743218). Note: nearly all actives have a fitted effect of over 45% in size. Note: potency is the fitted concentration of half-maximal effect. The procedure, abridged: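 Same-well cytotoxicity check on FXR-UAS-bla HEK 293T cells: 5 h attachment, 16 h compound at 37 C, CellTiter-Glo luminescence read at room temperature after 30 min.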
The target of test [8] is Bile acid receptor (Homo sapiens) (UniProt Q96RI1). Description: qHTS assay to identify small molecule agonists of the farnesoid-X-receptor (FXR) signaling pathway (AID 743220; active = well fitted activation curve with a large enough effect in the signal ratio in the repeat runs, not every such curve was filed as active; the % refers to the signal ratio). Put shortly: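 FXR-UAS-bla HEK 293T cells carrying a UAS-driven beta-lactamase reporter were plated for 5 h at 37C/5% CO2, then exposed to DMSO-dissolved Tox21 10K compounds for 16 h at 37C. A LiveBLAzer B/G FRET substrate was loaded for 2 h at room temperature before fluorescence reading.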
Bile acid receptor (Homo sapiens), sequence (Q96RI1 whole entry, looked up): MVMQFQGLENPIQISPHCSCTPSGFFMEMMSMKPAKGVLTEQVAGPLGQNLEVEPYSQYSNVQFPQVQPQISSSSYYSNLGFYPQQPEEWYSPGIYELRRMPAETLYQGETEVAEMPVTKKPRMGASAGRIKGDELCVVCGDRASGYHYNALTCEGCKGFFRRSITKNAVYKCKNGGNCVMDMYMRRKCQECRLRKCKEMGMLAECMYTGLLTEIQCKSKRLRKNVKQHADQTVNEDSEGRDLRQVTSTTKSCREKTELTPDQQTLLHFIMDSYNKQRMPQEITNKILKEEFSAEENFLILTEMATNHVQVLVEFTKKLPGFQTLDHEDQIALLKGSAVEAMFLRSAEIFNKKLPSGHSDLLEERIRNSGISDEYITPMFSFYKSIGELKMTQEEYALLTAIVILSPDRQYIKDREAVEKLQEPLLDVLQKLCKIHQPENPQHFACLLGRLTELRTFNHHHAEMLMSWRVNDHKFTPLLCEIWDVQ

The nature of test [9]: qHTS assay to identify small molecule antagonists of the farnesoid-X-receptor (FXR) signaling pathway - cell viability counter screen (AID 743221; active = well fitted cell-killing curve with a large enough effect in the repeat runs, not every such curve was filed as active; note: nearly all actives have a fitted effect of over 50% in size; note: potency is the fitted concentration of half-maximal effect). The procedure, abridged: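 HEK 293T FXR-bla cells, 5 h pre-incubation; compound + CDCA 50 uM final, 16 h, 37 C; beta-lactamase FRET read first, then CellTiter-Glo luminescence, 30 min RT.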
The nature of test [10]: qHTS assay to identify small molecule agonists of the vitamin D receptor (VDR) signaling pathway - cell viability counter screen (AID 743224). Note: nearly all actives have a fitted effect of over 50% in size. Note: potency is the fitted concentration of half-maximal effect. The procedure, abridged:
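Counter screen for cytotoxicity: VDR-bla cells at 2,000 cells/well, 16 h compound exposure, then CellTiter-Glo luminescence after the beta-lactamase measurement.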

In test [11] the target is Peroxisome proliferator-activated receptor gamma (Homo sapiens) (UniProt P37231). Description: qHTS assay to identify small molecule agonists of the peroxisome proliferator-activated receptor gamma (PPARg) signaling pathway (AID 743094; active = well fitted activation curve with a large enough effect in the signal ratio in the repeat runs, not every such curve was filed as active; the % refers to the signal ratio). The procedure, abridged: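 Fluorescence-based beta-lactamase readout in HEK293H PPARg UAS-bla cells after 17 h compound exposure (37C) and 1 h B/G FRET substrate incubation at room temperature.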
Peroxisome proliferator-activated receptor gamma (Homo sapiens), sequence (P37231 whole entry, looked up): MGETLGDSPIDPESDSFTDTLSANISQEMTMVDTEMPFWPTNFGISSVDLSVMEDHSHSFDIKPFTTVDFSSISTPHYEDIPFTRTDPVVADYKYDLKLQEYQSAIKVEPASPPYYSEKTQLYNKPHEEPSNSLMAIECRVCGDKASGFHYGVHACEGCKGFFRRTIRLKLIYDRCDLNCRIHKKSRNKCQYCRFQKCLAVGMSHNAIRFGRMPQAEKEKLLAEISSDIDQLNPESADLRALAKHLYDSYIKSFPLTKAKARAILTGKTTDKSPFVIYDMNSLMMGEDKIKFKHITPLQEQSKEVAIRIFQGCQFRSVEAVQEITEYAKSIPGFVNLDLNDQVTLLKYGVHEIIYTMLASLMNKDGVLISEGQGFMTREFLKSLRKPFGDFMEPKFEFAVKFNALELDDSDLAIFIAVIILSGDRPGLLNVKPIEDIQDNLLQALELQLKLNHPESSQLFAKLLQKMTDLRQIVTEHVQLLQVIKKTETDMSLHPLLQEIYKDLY

Test [12] shares this target. In words: qHTS assay to identify small molecule antagonists of the peroxisome proliferator-activated receptor gamma (PPARg) signaling pathway (AID 743191; calls by dose curve; note: nearly all actives have a fitted effect of over 30% in size; note: potency is the fitted concentration of half-maximal effect). Put shortly:
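Beta-lactamase reporter under UAS control in HEK293H PPARg-bla cells; compound treatment 17 h at 37C. Read-out: fluorescence intensity after 1 h room-temperature incubation with LiveBLAzer B/G FRET substrate.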

A short description of test [13]: qHTS assay for small molecule agonists of the antioxidant response element (ARE) signaling pathway - cell viability counter screen (AID 743203; calls by dose curve; note: nearly all actives have a fitted effect of over 55% in size; note: potency is the fitted concentration of half-maximal effect). Put shortly: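 Parallel cytotoxicity read-out for the ARE-bla screen: HepG2 reporter cells, 16 hrs with compounds, then CellTiter-Glo luminescence.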
A short description of test [14]: qHTS assay for small molecule activators of the heat shock response signaling pathway (AID 743210; active = well fitted activation curve with a large enough effect in the signal ratio in the repeat runs, with a control signal flat, not every such curve was filed as active; the % refers to the signal ratio; note: series mostly up to about 63 µM). Put shortly:
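Compound exposure lasted 5 h at 37 C in HeLa cells carrying a heat-shock-element-driven beta-lactamase reporter. Read-out: fluorescence intensity after 2.5 h room-temperature loading with LiveBLAzer B/G FRET substrate.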

In test [15] the target is Peroxisome proliferator-activated receptor delta (Homo sapiens) (UniProt Q03181). Description: qHTS assay to identify small molecule agonists of the peroxisome proliferator-activated receptor delta (PPARd) signaling pathway (AID 743212; calls by dose curve). The procedure, abridged: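 Beta-lactamase reporter readout: a ratiometric FRET signal from the LiveBLAzer substrate after 2 h at room temperature. Compound exposure at 37 °C in PPARδ-bla HEK293H cells driven by an upstream activator sequence.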
Peroxisome proliferator-activated receptor delta (Homo sapiens), sequence (Q03181 whole entry, looked up): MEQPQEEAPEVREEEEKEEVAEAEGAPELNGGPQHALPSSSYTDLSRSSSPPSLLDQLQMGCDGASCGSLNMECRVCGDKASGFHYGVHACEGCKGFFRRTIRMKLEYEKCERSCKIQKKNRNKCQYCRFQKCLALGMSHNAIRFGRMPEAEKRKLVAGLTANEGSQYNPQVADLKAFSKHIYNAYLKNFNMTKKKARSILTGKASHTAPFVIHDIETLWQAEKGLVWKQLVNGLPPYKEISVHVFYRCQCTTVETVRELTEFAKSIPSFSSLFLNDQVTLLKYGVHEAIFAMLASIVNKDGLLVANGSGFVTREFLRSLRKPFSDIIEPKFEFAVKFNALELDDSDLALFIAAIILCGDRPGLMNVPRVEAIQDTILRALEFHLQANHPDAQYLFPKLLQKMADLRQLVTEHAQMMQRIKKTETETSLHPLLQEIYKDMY

Test [16] has the same target. Description: qHTS assay to identify small molecule antagonists of the peroxisome proliferator-activated receptor delta (PPARd) signaling pathway (AID 743215; active = well fitted inhibition curve with a large enough effect in the signal ratio in the repeat runs, not every such curve was filed as active; the % refers to the signal ratio;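 note: cells stimulated with agonist L165041 at 300 nM final during compound exposure; series mostly up to about 62 µM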). Put shortly:
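Screen format: qHTS, antagonist mode. HEK293H PPARd-bla cells received compound and 300 nM L165041 (final), 17 h, 37 C. Beta-lactamase detected via FRET substrate fluorescence, 2 h, room temperature.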

In test [17] the target is Bile acid receptor (Homo sapiens) (UniProt Q96RI1). In words: qHTS assay to identify small molecule antagonists of the farnesoid-X-receptor (FXR) signaling pathway (AID 743217; active = well fitted inhibition curve with a large enough effect in the signal ratio in the repeat runs, not every such curve was filed as active; the % refers to the signal ratio). Put shortly: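 Quantitative HTS, beta-lactamase reporter format: FXR-UAS-bla HEK 293T cells co-treated 16 h at 37 °C with compounds and 50 uM final chenodeoxycholic acid, then read by B/G FRET fluorescence.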

The nature of test [18]: qHTS assay for small molecule agonists of the antioxidant response element (ARE) signaling pathway (AID 743202; active = well fitted activation curve with a large enough effect in the signal ratio in the repeat runs, not every such curve was filed as active; the % refers to the signal ratio; note: potency is the fitted concentration of half-maximal effect). The procedure, abridged:
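After 16 hours of compound treatment at 37 C, HepG2 cells with a stably integrated ARE-driven beta-lactamase reporter were loaded 2 hours at room temperature with LiveBLAzer B/G FRET substrate and fluorescence intensity measured.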

Test [19] deals with Vitamin D3 receptor (Homo sapiens) (UniProt P11473). Description: qHTS assay to identify small molecule antagonists of the vitamin D receptor (VDR) signaling pathway (AID 743223; active = well fitted inhibition curve with a large enough effect in the signal ratio in the repeat runs, not every such curve was filed as active; the % refers to the signal ratio). Put shortly: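 Beta-lactamase reporter read-out: FRET substrate fluorescence after 2 h at room temperature, following 16 h exposure of VDR-bla cells to test compound plus 3 nM (final) 1alpha,25-dihydroxyvitamin D3 agonist at 37C.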
Vitamin D3 receptor (Homo sapiens), sequence (P11473 whole entry, looked up): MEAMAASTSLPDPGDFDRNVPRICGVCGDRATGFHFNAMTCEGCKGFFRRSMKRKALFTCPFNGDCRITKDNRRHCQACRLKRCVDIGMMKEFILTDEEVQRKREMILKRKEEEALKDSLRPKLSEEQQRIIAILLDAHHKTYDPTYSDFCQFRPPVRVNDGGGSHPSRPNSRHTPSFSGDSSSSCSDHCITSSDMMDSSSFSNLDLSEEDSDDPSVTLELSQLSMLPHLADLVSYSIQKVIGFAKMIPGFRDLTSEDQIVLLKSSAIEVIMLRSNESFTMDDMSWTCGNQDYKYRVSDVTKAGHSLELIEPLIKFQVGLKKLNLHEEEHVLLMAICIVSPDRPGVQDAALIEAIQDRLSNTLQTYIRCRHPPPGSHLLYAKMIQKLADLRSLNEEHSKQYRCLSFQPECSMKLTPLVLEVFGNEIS

The target is the same in test [20]. In words: qHTS assay to identify small molecule agonists of the vitamin D receptor (VDR) signaling pathway (AID 743222; calls by dose curve). The procedure, abridged: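 Using LiveBLAzer B/G FRET detection, agonism was scored in VDR-bla cells exposed overnight (16 h, 37C) to DMSO-dissolved compounds; substrate incubation was 2 h at room temperature.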

Aryl hydrocarbon receptor (Homo sapiens), sequence (P35869 whole entry, looked up): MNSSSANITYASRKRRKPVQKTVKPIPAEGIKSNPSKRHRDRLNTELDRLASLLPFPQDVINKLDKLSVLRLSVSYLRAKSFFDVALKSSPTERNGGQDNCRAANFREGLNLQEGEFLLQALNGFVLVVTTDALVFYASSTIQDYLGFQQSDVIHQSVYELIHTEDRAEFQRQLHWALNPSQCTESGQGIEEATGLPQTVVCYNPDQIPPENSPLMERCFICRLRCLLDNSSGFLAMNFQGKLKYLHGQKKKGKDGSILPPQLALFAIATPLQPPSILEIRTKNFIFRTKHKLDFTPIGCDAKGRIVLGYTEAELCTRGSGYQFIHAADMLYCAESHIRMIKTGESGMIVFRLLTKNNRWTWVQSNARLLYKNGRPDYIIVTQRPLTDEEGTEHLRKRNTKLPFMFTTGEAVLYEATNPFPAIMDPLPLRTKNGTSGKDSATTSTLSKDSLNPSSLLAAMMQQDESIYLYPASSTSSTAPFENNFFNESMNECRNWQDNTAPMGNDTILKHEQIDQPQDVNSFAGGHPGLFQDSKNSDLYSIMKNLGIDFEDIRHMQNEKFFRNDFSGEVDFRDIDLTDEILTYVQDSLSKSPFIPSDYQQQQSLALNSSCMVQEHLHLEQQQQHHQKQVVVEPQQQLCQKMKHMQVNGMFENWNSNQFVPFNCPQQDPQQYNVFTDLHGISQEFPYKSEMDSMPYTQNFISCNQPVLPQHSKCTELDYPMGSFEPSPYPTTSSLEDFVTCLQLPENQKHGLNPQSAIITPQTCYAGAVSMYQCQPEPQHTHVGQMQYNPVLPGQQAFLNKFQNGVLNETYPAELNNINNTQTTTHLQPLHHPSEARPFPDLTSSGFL

As to `O=C(Nc1ccc([N+](=O)[O-])cc1Cl)c1cc(Cl)ccc1O`, the Potency in test [1] is 0.211 µM (active); in test [3] it was 123 nM (active) and 461 nM (active); in test [4], 0.309 µM (active); in test [5], 219 nM (active) and 259 nM (active); in test [6], 1.64 µM (active); in test [7], 1.38 µM (active) and 1.16 µM (active). The Potency in test [9] was 3.26 µM (active); in test [10], 549 nM (active) and 651 nM (active). In test [2], the Potency entry was “inactive”. Moreover, the outcome in test [8] was inactive.
On to `CC(CCC(=O)O)(c1ccc(O)cc1)c1ccc(O)cc1`, for which the Potency entry in test [2], in [11], in test [12], in [3], in test [13] and in test [4] was “inactive” in each case. Moreover, the Potency result in [14], in [5], in test [6], in test [16], in [17] and in [7] was “inactive” each time. The Potency entry in test [9] and in [10] was “inactive” throughout. The molecule was called inactive in test [15] and in test [8].
As for `COc1c(Cl)c(Cl)c(Cl)c(Cl)c1Cl`, the Potency entry in test [2], in test [3], in test [18], in test [13], in [4] and in [14] was “inactive” throughout. Further, the Potency entry in test [5], in test [6], in [17], in [9] and in test [10] was “inactive” throughout. Besides, the call in test [8] was inactive.
In the case of `O=C(O)c1ccccc1Nc1cccc(C(F)(F)F)c1`, the Potency entry in test [2], in test [11], in test [3], in [13], in [4] and in test [14] was “inactive” each time. The Potency result in test [5], in test [6], in test [16], in test [7], in test [9] and in test [10] was “inactive” throughout. For the same molecule, in test [18], the Potency was 54.5 µM (active). Moreover, the molecule was classed as inactive in test [19].
Take `Cc1cccc([N+](=O)[O-])c1C`: the Potency entry in test [2], in test [11], in test [12], in test [3], in test [13] and in test [4] was “inactive” each time. The Potency result in [14], in test [5], in [6], in test [16], in [7] and in [9] was “inactive” in each case. Besides, the Potency entry in test [10] was “inactive”. Further, the call in test [15], in [20] and in test [19] was inactive.
For `CNCCCC12CCC(c3ccccc31)c1ccccc12`, the Potency entry in test [2] is “inactive and 61.1 µM (active)”; in test [12], 13.3 µM (active); in test [3] it was 54.9 µM (active); in test [13], 19.3 µM (active); in test [5], 17.4 µM (active) and 29.8 µM (active); in [6], 9.77 µM (active) and 16.8 µM (active). In addition, the Potency was 19.5 µM (active) and inactive in [7]; 38.9 µM (active) in [9]; 21.9 µM (active) and inactive in test [10]. The Potency entry in test [11], in test [4] and in [14] was “inactive” each time. The molecule was called inactive in [15] and in test [19].
